# Test results: publication PMC4336329 (PLoS ONE, 2015)
# About 14,000 (4.5%) of roughly 310,000 compounds showed an effect of 50% or more. Effects have a minus sign here. The sample holds strong results, similar compounds and a random draw of the others, so the mix is not that of the screen.
# Molecular target: human ether-à-go-go-related gene (hERG) potassium channel (human, UniProt Q12809)
# Assay: primary screen, population patch clamp on CHO cells stably expressing hERG; higher = less effect of the substance
# 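Further: peak tail current of the secondary pulse compared with the same well before compound.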
# Sequence of human ether-à-go-go-related gene (hERG) potassium channel (Q12809 whole entry, looked up): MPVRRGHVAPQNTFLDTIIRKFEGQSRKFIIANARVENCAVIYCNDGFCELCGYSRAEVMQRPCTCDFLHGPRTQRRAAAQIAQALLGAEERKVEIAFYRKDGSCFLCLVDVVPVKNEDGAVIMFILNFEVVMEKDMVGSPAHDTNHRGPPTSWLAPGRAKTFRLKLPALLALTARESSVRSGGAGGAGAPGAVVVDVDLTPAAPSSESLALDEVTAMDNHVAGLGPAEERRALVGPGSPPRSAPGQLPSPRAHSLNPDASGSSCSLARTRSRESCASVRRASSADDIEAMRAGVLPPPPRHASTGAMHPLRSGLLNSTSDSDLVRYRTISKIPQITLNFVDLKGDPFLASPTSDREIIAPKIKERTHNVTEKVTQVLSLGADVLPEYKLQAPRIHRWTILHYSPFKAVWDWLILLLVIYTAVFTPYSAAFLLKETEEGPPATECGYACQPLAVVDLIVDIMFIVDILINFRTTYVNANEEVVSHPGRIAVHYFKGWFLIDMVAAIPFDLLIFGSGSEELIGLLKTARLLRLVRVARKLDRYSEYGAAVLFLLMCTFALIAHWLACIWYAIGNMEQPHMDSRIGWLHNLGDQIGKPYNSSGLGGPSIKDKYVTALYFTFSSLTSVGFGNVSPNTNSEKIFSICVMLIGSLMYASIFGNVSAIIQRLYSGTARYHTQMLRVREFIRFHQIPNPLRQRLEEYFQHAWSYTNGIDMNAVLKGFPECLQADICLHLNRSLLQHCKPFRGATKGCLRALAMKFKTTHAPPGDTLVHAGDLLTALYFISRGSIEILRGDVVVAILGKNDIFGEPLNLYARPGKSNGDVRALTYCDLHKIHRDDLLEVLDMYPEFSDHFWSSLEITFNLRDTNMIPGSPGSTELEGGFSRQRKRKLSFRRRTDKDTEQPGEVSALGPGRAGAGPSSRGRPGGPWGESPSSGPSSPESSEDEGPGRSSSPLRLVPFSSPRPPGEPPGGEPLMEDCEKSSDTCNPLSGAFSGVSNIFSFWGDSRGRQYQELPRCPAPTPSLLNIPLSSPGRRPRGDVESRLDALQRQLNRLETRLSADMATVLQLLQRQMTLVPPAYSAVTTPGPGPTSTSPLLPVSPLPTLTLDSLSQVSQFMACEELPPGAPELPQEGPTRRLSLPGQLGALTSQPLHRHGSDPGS
row,SMILES,"hERG current change (%, negative = inhibition) at 10uM"
1,O=C(CC(c1ccccc1)c1cc(Cl)ccc1O)NCCCN1CCOCC1 (centres unmarked),-50%
2,O=C(CSc1ccc(Cl)cc1)Nc1ccccc1N1CCN(C(=O)c2ccc(Cl)cc2)CC1,-10.7%
3,CCCNc1ccc(C(=O)OCC)cc1[N+](=O)[O-],-6.67%
4,O=S(=O)(c1ccc2c(c1)OCCO2)N1CCC(c2nc3ccc(Cl)cc3[nH]2)CC1,-56.6%
5,O=[N+]([O-])c1ccc(N2CCN(S(=O)(=O)c3cnc[nH]3)CC2)cc1,-59.8%
6,O=C(Nc1ccccc1N1CCN(C(=O)c2ccccc2)CC1)c1ccccc1Cl,-78.8%
7,CCOc1ccc(S(=O)(=O)Nc2cccc(C(=O)N(C)Cc3cccc(OC)c3OC)c2)cc1,-11.6%
8,COc1ccc(CCNC(=O)c2cc3c(=O)n4ccccc4nc3n(CC3CCCO3)c2=N)cc1OC (centres unmarked),-78.4%
9,CCOc1ccc(Br)cc1S(=O)(=O)Nc1ccccc1N1CCOCC1,-15.8%
10,O=C(NCc1ccc(Cl)cc1)C(=O)NCC1OCCN1S(=O)(=O)c1ccc2c(c1)OCCO2 (centres unmarked),-7.02%
11,CCCOc1cccc(-c2cc(C(=O)N/N=C/c3ccccn3)c3ccccc3n2)c1,0.224%
12,COc1ccc(NC(=O)CSc2ncn[nH]2)c([N+](=O)[O-])c1,-4.71%
13,CN(C)C1=NCCN1CCc1cccc(F)c1,-8.41%
14,CCNC(=S)N(CCc1cccc(C)c1)Cc1cc2cc(OC)c(OC)cc2[nH]c1=O,-22.4%
15,O=[N+]([O-])c1cc([As](=O)(O)O)ccc1O,19.8%
16,C=CCN(c1ccccc1C(=O)O)S(=O)(=O)c1ccc(NC(=O)OC)cc1,4.39%
17,COc1ccc(NC2CCCN(C(=O)CCc3scnc3C)C2)cc1 (centres unmarked),12.2%
18,Cc1ccc(S(=O)(=O)C2(C(=O)Nc3cccc(F)c3)CC2)cc1,0.141%
19,O=C(NCC(=O)N(CCc1ccccc1)C(C(=O)NC1CCCC1)c1cccnc1)c1ccco1 (centres unmarked),-43.8%
20,CCOC(=O)CSc1nc(C)cc(C)n1,7.29%
21,S=C(NCc1ccco1)Nc1ccccc1Cl,-52%
22,Cc1ccn2c(C(=O)CSc3ccc(Cl)cc3)c(C)nc2c1,7.28%
23,CC(=O)N1c2ccc(S(=O)(=O)N(C)CC(=O)NC3CCCC3)cc2CC1C (centres unmarked),-23.1%
24,Cc1c(Cl)cnc(NC(=O)COC(=O)Cc2coc3ccc4ccccc4c23)c1Cl,-7.96%
25,COc1ccc(C(C)NCCC(c2ccc(OC(C)C)cc2)c2ccccc2OC)cc1 (centres unmarked),-64.2%
26,COc1ccc(N=CC2=C(O)c3ccccc3C2=O)cc1,11.1%
27,COc1cc(O)c(C(CCN2CCN(c3ccccc3)CC2)c2ccc3c(c2)OCO3)c(OC)c1 (centres unmarked),-16.6%
28,Brc1ccc(C2C3=C(Nc4ncnn42)c2ccccc2OC3c2ccncc2)cc1 (centres unmarked),-32%
29,CCn1c(CNC(=O)COc2ccc(C(C)C)cc2)nnc1SCC(=O)Nc1ccccc1,-54.2%
